# PubChem BioAssay (NCI)
# “And” between values parts separate entries of the source, which are not always exact repeats. Equal values may be shown once. About 83,000 compounds went through this panel and 20% of them were active in at least one assay; those are over-represented in the sample as a whole.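 A percent growth of 40 corresponds to 60% growth inhibition; 0 means no net growth; -100 means all cells died. Active threshold: below 10.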 The source made the active and inactive calls.
# Tested on: UACC-62 melanoma
# Assay: NCI-60 one-dose screen, 48 h (100 = growth as untreated, 0 = no growth, -100 = all killed)
# Conditions: 10 µM
# Experimental: Growth inhibition of the UACC-62 human tumor cell line is measured as a screen for anti-cancer activity. Cells are grown in 96 well plates and exposed to the test compound for 48 hours. Compounds are tested at a single concentration, which is 10^-5 M for most compounds. The reported endpoint is percent growth (GI% or GIPRCNT), where numbers from 0 - 100% represent growth inhibition, and numbers from -100% - 0 represent cell death. For example, a value of 40 represents 60% growth inhibition. A value of 0 means no net growth occurred over the course of the experiment. A value of -40 indicates 40% of cells at the beginning of the experiment died by the end of the experiment. A value of -100 means all cells are dead at the end of the experiment.
# NCI-60 Human Tumor Cell Lines Screen was performed using the standard one-dose NCI protocol, which is described in more detail at https://dtp.cancer.gov/discovery_development/nci-60/default.htm.
# Compounds with GIPRCNT values below 10 were considered active. Activity score was based on GIPRCNT using the following formula: […]
# Score is 0 for GIPRCNT values of 100 or above, 50 for GIPRCNT values of 0, and 100 for GIPRCNT values of -100.
row,Structure (SMILES),growth
1,COc1cc2c(c(OC)c1OC)-c1ccc(O)c(=O)cc1[C@@H](NC(C)=O)CC2,55.2% (inactive)
2,CC1CCC2(OC1)OC1C(O)C3C4CCC5CC(OC6OC(CO)C(OC7OC(CO)C(O)C(OC8OCC(O)C(O)C8O)C7OC7OC(CO)C(O)C(OC8OC(CO)C(O)C(O)C8O)C7O)C(O)C6O)C(O)CC5(C)C4CCC3(C)C1C2C (stereo not given),22.5% (inactive)

# Same assay, conditions: 10 µM unless noted
row,Structure (SMILES),growth
1,COS(=O)(=O)c1ccccc1,102% (inactive)
2,Oc1ccccc1-c1ccccc1,98.5% (inactive) and 96% (inactive)
3,CCOP(=O)(OCC)/C(C#N)=C/c1ccc(Br)cc1,88.6% (inactive)
4,NC(=O)c1cc([N+](=O)[O-])c(Cl)c([N+](=O)[O-])c1,100% (inactive)
5,CN(C)CC1(N)C(=O)NC(=O)NC1=O,97.5% (inactive)
6,COC12c3c(C)cc(O)c4c(=O)occ(c34)C(=O)C1C13COC(=O)c4c(O)cc(C)c(c41)C(=O)C2C3OC(C)=O (stereo not given),97.5% (inactive)
7,CC(C)C1(NC(=O)C2CC3c4cccc5[nH]cc(c45)CC3N(C)C2)OC2(O)C3CCCN3C(=O)C(Cc3ccccc3)N2C1=O (stereo not given),86.4% (inactive)
8,COc1cc(/C=C\[N+](=O)[O-])ccc1O,61.1% (inactive) and 80.2% (inactive)
9,O=C(CBr)Nc1ccc(Cl)cc1,71.6% (inactive)
10,O=[P+](O)c1ccccc1,105% (inactive)
11,COc1ccccc1[As]=[As]c1ccccc1OC (stereo not given),-84.6% (active)
12,[Cl][Hg][c]1ccc(Cl)s1,51.3% (inactive)
13,CC(=O)[O][Hg][c]1c(C)c(C)cc(C)c1C,-26.1% (active)
14,CN(CCCl)c1ccc(/C=C/C2=[N+](C)c3ccccc3C2(C)C)cc1,31.6% (inactive)
15,COc1ccc(/C=C(\C)[N+](=O)[O-])cc1OC,32.7% (inactive)
16,C#CC1(O)CCC(C(C)(C)C)CC1 (stereo not given),104% (inactive)
17,CS(=N)(=O)CCC(N)C(=O)O (stereo not given),113% (inactive)
18,COc1cc(/C=C(/C)[N+](=O)[O-])ccc1O,55.4% (inactive) and -53.8% (active)

row,Structure (SMILES),growth
1,O=c1[nH]c2ccccc2n1C1CCN(CCCC(c2ccc(F)cc2)c2ccc(F)cc2)CC1,38.4% (inactive) and 30.3% (inactive)
2,COc1ccc2c(ccc3oc([N+](=O)[O-])cc32)c1,-60.2% (active)
3,COC(=O)C1C(O)C(C)C(O)C(C)/C=C\C=C(C)C(=O)Nc2c(C)c(OC(C)=O)c3c(c2O)C(=O)C(C)=C2OCOC(=C23)C(C)=CC(C)(O)C(O)C(C)C1O (stereo not given),97.4% (inactive)
4,O=[N+]([O-])c1ccc(Br)c([N+](=O)[O-])c1,103% (inactive)
5,Cc1ccc(C(=O)C2C(c3ccccc3)N2C2CCCCC2)cc1 (stereo not given),102% (inactive) and 91.2% (inactive)
6,CC/C(=C/c1ccc(OC)cc1)[N+](=O)[O-],-60.8% (active)
7,COc1cc([C@@H]2c3cc4c(c(O)c3C[C@H]3COC(=O)[C@@H]32)OCO4)cc(OC)c1OC,64.3% (inactive)
8,C[C@H]1CC[C@@]2(NC1)O[C@H]1C[C@H]3[C@@H]4CC[C@H]5C[C@@H](O)CC[C@]5(C)[C@H]4CC[C@]3(C)[C@H]1[C@@H]2C,8.84% [100 µM] (active) and 2.39% [100 µM] (active)
9,CC(=O)Nc1c2sscc-2n(C)c1=O,-99.2% (active)
10,O=[N+]([O-])/C=C\c1ccc2c(c1)OCO2,82.5% (inactive)
11,COc1cc(/C=C/[N+](=O)[O-])cc(OC)c1OC,-26.9% (active)
12,O=[N+]([O-])/C=C/c1ccc([N+](=O)[O-])cc1,71.5% (inactive) and 81.1% (inactive)
13,O=C(CBr)Nc1ccccc1,99.6% (inactive)
14,[Cl][Sn]([c]1ccccc1)([c]1ccccc1)[c]1ccccc1,-75.4% (active)
15,O=C1C(=O)c2ccccc2-c2ccccc21,-67.4% (active)
16,O=C1C=Cc2ccccc2C1=O,100% (inactive)
17,C/C1=C\[C@H](C)C[C@H](C)OC(=O)C[C@H](c2ccc(O)cc2)NC(=O)[C@@H](Cc2c(Br)[nH]c3ccccc23)N(C)C(=O)[C@H](C)NC(=O)[C@@H](C)C1,-1.83% (active)
18,Cc1cc(C(C)(C)c2ccc(O)c(C)c2)ccc1O,79.3% (inactive)

# Same assay, conditions: 100 µM
row,Structure (SMILES),growth
1,COc1cc2c(c(OC)c1OC)-c1ccc(O)c(=O)cc1[C@@H](NC(C)=O)CC2,-41.5% (active)
2,CC1CCC2(OC1)OC1C(O)C3C4CCC5CC(OC6OC(CO)C(OC7OC(CO)C(O)C(OC8OCC(O)C(O)C8O)C7OC7OC(CO)C(O)C(OC8OC(CO)C(O)C(O)C8O)C7O)C(O)C6O)C(O)CC5(C)C4CCC3(C)C1C2C (stereo not given),-89.7% (active) and -92% (active)
